Assay results taken from PubChem BioAssay (NCI).
Compounds without any hit were thinned out: in the full panel of roughly 79,000, 15% have a hit. Activity calls are given as the source filed them. Cut-off read from the data, not from the text of the source: active = growth inhibition above about 70%; inactive = the rest.

What was measured:
[1] = NCI Yeast Anticancer Drug Screen. Data for the rad50 strain (AID 155);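 note: 0% = growth of vehicle-only cultures of the same strain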; conditions: S. cerevisiae rad50 strain growth inhibition; at 50.0 µM; stronger effect = higher value
Outline: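 Vehicle-treated cultures provide the reference for the growth inhibition reported for compound-exposed, repair-deficient yeast.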

[2] = NCI Yeast Anticancer Drug Screen. Data for the mec2-1 strain (AID 157); conditions: S. cerevisiae mec2-1 strain, at 50.0 µM, stronger effect = higher value
Outline: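 Strain: mec2-1 (DNA repair/cell cycle alteration). Compound exposure, then growth measured; inhibition expressed relative to vehicle.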

[3] = NCI Yeast Anticancer Drug Screen. Data for the sgs1 mgt1 strain (AID 161);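 note: 0% = growth of cultures given vehicle only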; conditions: S. cerevisiae sgs1 mgt1 strain, at 50.0 µM, stronger effect = higher value
Outline: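 Mutant yeast exposed to compound; growth scored against vehicle-only wells.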

[4] = NCI Yeast Anticancer Drug Screen. Data for the cln2 rad14 strain (AID 165);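 note: 0% = growth equal to vehicle treated cultures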; conditions: S. cerevisiae cln2 rad14 strain, at 50.0 µM, stronger effect = higher value
Outline: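 Compounds are applied to the cln2 rad14 yeast strain, and growth is then compared with that of vehicle-treated cultures to give inhibition.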

[5] = NCI Yeast Anticancer Drug Screen. Data for the bub3 strain (AID 167); conditions: S. cerevisiae bub3 mutant strain, at 50.0 µM, stronger effect = higher value
Outline: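 Mutant yeast screening strain plus compound; vehicle-treated cultures serve as the 0% inhibition reference.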

[6] = NCI Yeast Anticancer Drug Screen. Data for the mlh1 rad18 strain (AID 175); conditions: S. cerevisiae mlh1 rad18 strain growth inhibition; at 50.0 µM; stronger effect = higher value
Outline: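 Read-out is yeast growth inhibition, calculated against vehicle-only controls. The compound was applied to a strain engineered with DNA damage repair alterations.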

Measured: growth inhibition

CCn1c2ccccc2c2ccc(N=Cc3ccc4ccccc4c3)cc21
inactive: [1] 5.65% | [2] -2.3% | [3] -7.3% | [4] -14% | [5] 14.3% | [6] 1.3%

Oc1c(Cl)cc(Cl)cc1C=Nc1cc(C(F)(F)F)ccc1N1CCc2ccccc2C1
inactive: [1] 53.5% | [2] 0.25% | [3] 50% | [4] 14.4% | [5] 42.8% | [6] 39.6%

CCC(=O)Oc1cccc(C)c1
inactive: [1] 13.8% | [2] -8.4% | [3] 2.05% | [4] -10.6% | [5] 4.2% | [6] -15.4%

O=C1S/C(=C2\C(=O)N(CN3CCCCC3)c3ccc(Br)cc32)C(=O)N1CN1CCCCC1
inactive: [1] 37.4% | [2] -2.9% | [3] 9.35% | [4] -2.05% | [5] -1.6% | [6] 22.2%

CC(=O)OC(C(=O)Nc1ncccn1)c1ccccc1 (stereo not given)
inactive: [1] -4.7% | [2] -2.8% | [3] -5.65% | [4] 11.4% | [5] 4.5% | [6] -10.9%

O=C1OC(=O)C2C1C1c3ccccc3C2(O)c2ccccc21 (stereo not given)
inactive: [1] -1.8% | [2] -17.9% | [3] 0.2% | [4] 2.95% | [5] 6.1% | [6] -0.6%

C/C(CC(=O)Nc1cccc(Cl)c1C)=N\NC(=O)c1ccncc1
inactive: [1] 6.05% | [2] -2.3% | [3] -6.2% | [4] -2% | [5] -0.5% | [6] 0.95%

CCSc1nc(C)nc2c1cnn2-c1ccccc1
inactive: [1] -0.1% | [2] -6.7% | [3] -2.65% | [4] -35.6% | [5] -13.8% | [6] 1.95%

CC1Cc2ccc(OCC(O)CO)cc2C1=O (stereo not given)
inactive: [1] 7.35% | [2] 1.8% | [3] 11.1% | [4] 15.1% | [5] -0.2% | [6] 1.7%

NS(=O)(=O)c1ccc(N2C(=O)C(=O)N(c3ccccc3)C2=S)cc1
inactive: [1] -15.8% | [2] -11.9% | [3] -16.2% | [4] -39.4% | [5] -3.75% | [6] -20.5%

CCCCC(CC)CN(CCOC(=O)c1cc2ccccc2oc1=O)CC(CC)CCCC (stereo not given)
inactive: [1] 20.8% | [2] -4.2% | [3] 48.8% | [4] 55% | [5] 20.8% | [6] 31.8%

CCCCCC(=O)OCCOCCCC
inactive: [1] 2.05% | [2] 4% | [3] -4.6% | [4] -35.4% | [5] 6.85% | [6] 5.85%

Cn1c(N2CCCC2)c(C=O)c(=O)n(C)c1=O
inactive: [1] 4.5% | [2] 1.45% | [3] 8.6% | [4] 21.3% | [5] -10.9% | [6] -15.1%

CC(=O)NC1CC2c3ccccc3C1([N+](=O)[O-])c1ccccc12 (stereo not given)
inactive: [1] 4.1% | [2] 17.6% | [3] 15.6% | [4] 6.45% | [5] -4.6% | [6] -3.9%

Cc1ccc(N(C)C)cc1
inactive: [1] -25.3% | [2] -15.1% | [3] 10.8% | [4] -18.4% | [5] -0.45% | [6] 6.4%

COc1nc2[nH]ccc2c(=O)[nH]1
inactive: [1] -23.8% | [2] -25.2% | [3] -31.8% | [4] 3.15% | [5] -11.3% | [6] -11.1%

C=CC(C)c1cccc(C=O)c1O (stereo not given)
inactive: [1] 0.3% | [2] -7.3% | [3] -0.3% | [4] -32% | [5] 17.8% | [6] 15.2%

COC(=O)C1(CC(=O)c2cccc3ccccc23)NC(=S)NC(=O)C1C#N (stereo not given)
inactive: [1] 0.55% | [2] 15.7% | [3] -17.4% | [4] -13.3% | [5] -0.7% | [6] -9.35%

O=C(NCc1ccccc1)Nc1cccc2c(NC(=O)NCc3ccccc3)cccc12
inactive: [1] -32.3% | [2] -31.2% | [3] -26.9% | [4] -8.15% | [5] -27.5% | [6] -7.95%

C/C(=N\Nc1cc(C)nc2cc3c(cc12)OCO3)c1cn(C)n(-c2ccccc2)c1=O
inactive: [1] 19.9% | [2] 54.5% | [3] 21.6% | [4] 34.9% | [5] 12.4% | [6] 39.1%

COC1(OC)CC2OC1C1N=NN(C(=O)OC(C)(C)C)C21 (stereo not given)
inactive: [1] 28.1% | [2] 13.3% | [3] 6.8% | [4] 21.6% | [5] 16.8% | [6] 31.4%

CSc1nc2ccc(NCn3c(=O)sc4cc(Br)ccc43)cc2s1
inactive: [1] 1% | [2] 38.9% | [3] 4.6% | [4] 30.9% | [5] 65.5% | [6] 42%

C=C(C)C(=O)OCCOCCOCCOC(=O)C(=C)C
inactive: [1] 8.4% | [2] -19.2% | [3] -9.75% | [4] 3% | [5] -7.7% | [6] 4.5%

Cc1ccccc1NCS(=O)(=O)O
inactive: [1] 18.2% | [2] -18.3% | [3] 13.2% | [4] -6.35% | [5] -14.8% | [6] 4.6%

C[N+](=C\c1ccccc1O)/N=C\c1ccccc1O
inactive: [1] 7.15% | [2] 2.05% | [3] 6.75% | [4] -35.6% | [5] 8.2% | [6] -1.5%

CC(C)=C1C(=O)C[C@]2(C)C/C=C(\C)CC/C=C(\C)CC[C@@H]12
inactive: [1] 39.5% | [2] 40.9% | [3] 62.5% | [4] 46.2% | [5] 58.9% | [6] 38.8%

CC(=O)/C(=C/n1c(=S)[nH]c2ccccc21)C(=O)Nc1ccc([N+](=O)[O-])cc1
inactive: [1] -17.5% | [2] -2.75% | [3] -13.9% | [4] -8.9% | [5] -14.1% | [6] -13.2%

CN(C)C(=O)Sc1ccc([N+](=O)[O-])cc1Cl
inactive: [1] 15.4% | [2] 4.6% | [3] 5.7% | [4] 14.6% | [5] -4.3% | [6] 16.8%

CC1(C)Cc2oc(=Nc3ccccc3)n(-c3ccccc3)c(=O)c2C1
inactive: [1] 9.95% | [2] 2.15% | [3] 1.9% | [4] -13.2% | [5] 4.6% | [6] 0.15%

CC[N+](C)(C)c1ccc(/C=C(/C#N)C(=O)OC)cc1
inactive: [1] 7.55% | [2] 9.8% | [3] 12.8% | [4] 11.2% | [5] -1.2% | [6] -1.55%

N#Cc1nc(CC(=O)c2ccc(Cl)c(Cl)c2)c(CC(=O)c2ccc(Cl)c(Cl)c2)nc1C#N
inactive: [1] 12.1% | [2] 10.4% | [3] 9.2% | [4] 31.4% | [5] 27.6% | [6] 20.2%

CCCCCCCCCCCCC/C=C/CC(CC(=O)Nc1ccc(-n2c(=O)cc(C)n2C)cc1)C(=O)O (stereo not given)
inactive: [1] 3.75% | [2] -24.1% | [3] 13.1% | [4] 21.2% | [5] 20.6% | [6] 5.65%

COC1OCC(OS(C)(=O)=O)C(OS(C)(=O)=O)C1OS(C)(=O)=O (stereo not given)
inactive: [1] -22.5% | [2] -6.1% | [3] -26.1% | [4] -55.2% | [5] -1% | [6] -2.85%

CC(=O)c1ccc(O)c(CN(C2CCCCC2)C2CCCCC2)c1O
inactive: [1] -2.9% | [2] -10.3% | [3] -36.1% | [4] 12.4% | [5] -18% | [6] 4.5%

CCCCOC(OCCCC)C(OCCCC)OCCCC
inactive: [1] 18.9% | [2] 8.2% | [3] 19.8% | [4] -0.4% | [5] 16.4% | [6] 38%

N#C/C(N)=C(\C#N)NC=NCc1ccccc1
inactive: [1] -10.8% | [2] -18.6% | [3] 20.2% | [4] 2.3% | [5] 26.3% | [6] -21.1%

CCOC(=O)c1nc(N)c2c(CC#N)nn(C)c2n1
inactive: [1] 2.35% | [2] -15.4% | [3] 8.3% | [4] -9.75% | [5] 9.95% | [6] -16.4%

CN(C)C(=O)Sc1ccc([N+](=O)[O-])cc1
inactive: [1] 4.75% | [2] -12.8% | [3] -14.6% | [4] -45.5% | [5] 4.6% | [6] -19.8%

O=[N+]([O-])c1cc(C(F)(F)F)ccc1Oc1cccc(C(F)(F)F)c1
inactive: [1] -13.4% | [2] 2% | [3] 5.6% | [4] -64.8% | [5] 42.6% | [6] 16.9%

CN(C)C(=O)CCCCC(=O)N(C)C
inactive: [1] 16.5% | [2] -5.2% | [3] 1.45% | [4] -14.7% | [5] 5.65% | [6] -22.2%
